# From PubChem BioAssay AID2566 (National Center for Advancing Translational Sciences (NCATS), 2010)
# Values joined by “and” are separate entries in the source; they are usually repeats but may differ in a detail not shown here. Identical values can stand only once. Results filed as inconclusive are left out. Active and inactive are the calls of the source.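 The calls were made as follows: active = compound that pushes labeled neuropeptide S off its receptor in a binding test; inconclusive = all other tested compounds; inactive = none, nothing was called inactive.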
# Biological target: Neuropeptide S receptor (Homo sapiens) (UniProt Q6W5P4)
# Test: Confirmation Concentration-Response Assay for Antagonists of the Neuropeptide S Receptor: Radioligand Displacement, SAR for Probe
# Settings: CHO-hNPSR, [125I]Y10-NPS displacement, 1.5 h
# Text: NIH Chemical Genomics Center [NCGC] NIH Molecular Libraries Probe Production centers Network [MLPCN] MLPCN Grant: X01-DA026210-01 Assay Submitter (PI): Heilig, Markus Alexander NCGC Assay Overview: Neuropeptide S receptor (NPSR), previously known as GPR154, is a recently de-orphanized G protein coupled receptor. Its endogenous ligand is the 20 amino acids peptide Neuropeptide S (NPS). […] NPS and its receptor are found in various tissues. Specifically they are highly expressed in brain areas that have been implicated in modulation of arousal, stress and anxiety. Central administration of NPS in mice produces an unusual profile of activity by inducing wakefulness and arousal, while at the same time suppressing anxiety. Therefore, NPSR may represent a novel drug target for the treatment of sleep and anxiety disorders. As one method of confirming the specific activity of compounds active in the primary screen (AID 1461), we developed an assay to measure the displacement of radio-labeled native ligand, NPS, from its receptor in vitro.
# The assay was carried out as described (Xu et al. (2004) Neuron, 43: 487-497) with minor modification. Y10-NPS labeled with 125I was bought from NEN Perkin Elmer (Boston, MA). CHO cells stably expressing human NPSR were seeded into 24-well plates and cultured until reaching 90-95% confluency. Cells were washed with 1ml PBS once and then incubated with radioligand with or without compounds or in DMEM medium containing 0.1% bovine serum albumin at 20C for 1.5 hr. Increasing concentrations of compounds or unlabeled human NPS were used to compete with 0.15 nM [125I] Y10-NPS. Nonspecific binding was determined in the presence of 1 uM unlabeled human NPS. Cells were washed twice with cold PBS and lysed with 1 N NaOH. Bound radioactivity was counted in a liquid scintillation counter.
# Chain of Neuropeptide S receptor (Homo sapiens) (Q6W5P4 whole entry, looked up): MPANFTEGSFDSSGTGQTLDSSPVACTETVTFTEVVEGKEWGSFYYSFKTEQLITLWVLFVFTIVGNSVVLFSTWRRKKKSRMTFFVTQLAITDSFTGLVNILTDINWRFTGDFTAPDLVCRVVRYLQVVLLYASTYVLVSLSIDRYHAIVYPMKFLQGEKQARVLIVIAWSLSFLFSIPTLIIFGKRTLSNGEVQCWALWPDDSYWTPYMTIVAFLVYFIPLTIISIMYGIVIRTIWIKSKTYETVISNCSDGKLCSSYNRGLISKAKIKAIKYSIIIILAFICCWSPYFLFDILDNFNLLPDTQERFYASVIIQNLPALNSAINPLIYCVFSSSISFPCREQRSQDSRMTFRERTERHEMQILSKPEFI
row,Structure (SMILES),Potency
1,COc1cccc(C2c3c(ncn(-c4ccccc4)c3=N)Oc3ccc4ccccc4c32)c1 (centres undefined),266 nM (active)
2,COc1cccc(C2c3c(ncn(CCN4CCOCC4)c3=N)Oc3ccc4ccccc4c32)c1 (centres undefined),439 nM (active)
3,O=C1OC(c2ccccc2)(c2ccccc2)N2CCN(C(=O)NCc3ccc(F)cc3)CC12 (centres undefined),5.93 nM (active)
4,N=c1c2c(ccn1-c1ccccc1)Oc1ccc3ccccc3c1C2c1ccccc1 (centres undefined),367 nM (active)
5,CCC(C)(CCN1CCOCC1)N(Cc1cc2ccccc2n(C)c1=O)C(=O)C1CCCCC1 (centres undefined),6.54 nM (active)
6,CCOC(=O)CC(=O)Nc1ncnc2c1C(c1ccccc1)c1c(ccc3ccccc13)O2 (centres undefined),616 nM (active)
7,COc1ccc(C2c3c(ncn(CCN4CCOCC4)c3=N)Oc3ccc4ccccc4c32)cc1OC (centres undefined),256 nM (active) and 190 nM (active)
8,N#CC1=C(NC=NCc2ccccc2)Oc2ccc3ccccc3c2C1c1ccccc1 (centres undefined),322 nM (active)
9,CCOC(=O)C1CCCN(c2ncnc3c2oc2ccccc23)C1 (centres undefined),26400 nM (active)
